The record followed here is PubChem BioAssay AID652175 (National Center for Advancing Translational Sciences (NCATS), 2013).

Several values for one entry are separate records, joined by “and”; a condition that tells them apart may be missing. Identical values can stand only once. Results filed as inconclusive are left out. Entries that show only a call come without a potency. Activity calls are given as the source filed them. The call rests on the fitted dose curve; in most records, active means well fitted inhibition curve with a large enough effect; inconclusive means small, poorly fitted or top-dose-only effect; inactive means no such curve, though single readings can be large or run the other way.

This assay is described as follows: qHTS Assay for Lipid Storage Modulators: S3 Assay against Probe and Analogs. As to conditions: Drosophila S3 cells, BODIPY lipid droplet fluorescence, 18-24 h, oleic acid added to induce droplets; series mostly up to 46.1 µM. From the text: Storing lipids as a reservoir for energy or the anabolism of elementary metabolites is a common feature of probably all cells and is conserved from bacteria to humans. The universal cellular lipid storage organelle is the so-called lipid storage droplet (LD). Although ubiquitous, LDs share a simple structure composed of a hydrophobic core that harbors the storage lipids, which is shielded by a droplet-specific phospholipid monolayer to which proteins are attached. The current model of LD biogenesis involves an incorporation of the lipid core into the membrane leaflets of the endoplasmic reticulum (ER) followed by a subsequent budding-like maturation of a LD, which ultimately pinches off. Once released, LD volume can increase by localized lipogenesis or fusion of existing droplets. Storage lipids are re-mobilized enzymatically by lipase activity. Lipase regulation in the adipocyte is heavily studied and involves multiple components including catecholamine signaling, the LD-associated proteins Perilipin and comparative gene identification-58 (CGI-58) and at least two lipases named hormone sensitive lipase (HSL) and adipocyte triglyceride lipase (ATGL). LD regulation outside of the adipocyte is poorly understood and only few components are known. However, there is an urgent need to learn more about ectopic fat depots as mislocalized storage of lipids, for example in the liver or muscle, is an eminent health problem associated with insulin resistance or the metabolic syndrome. We developed a laser-scanning cytometer assay to enable 1,536-well screening and combined the results of the small molecules screen with an RNAi database based on lipid storage. In this assay we tested analogs of the probe against the original qHTS assay, which involved drosophila melanogaster cells (S3), to see if these small molecules could disrupt lipid storage. NIH Molecular Libraries Probe Production Centers Network [MLPCN] NIH Chemical Genomics Center [NCGC] MLPCN Grant: MH085686 Assay Submitter (PI): Mathias Beller, Max-Planck-Institut fur Biophysikalische Chemie
qHTS was performed with embryonic Drosophila S3 cells (Bloomington Drosophila Genomics Resource Center [DGRC]). We dispensed 4 uL of cells at 1.25 x 10^6 cells/mL into LoBase Aurora COC 1,536-well plates (black walled, clear bottom) with a bottle-valve solenoid-based dispenser (Aurora) to obtain 5,000 cells/well. Triacsin C (Sigma-Aldrich T-4540), an inhibitor of long-chain fatty acyl CoA synthetase that blocks synthesis of triglycerides, was used as a positive control for lipid under-storage. A total of 23 nL of compounds dissolved in DMSO at different concentrations were transferred to the assay plates using a Kalypsys pin tool equipped with a 1,536-pin array containing 10-nL slotted pins (FP1S10, 0.457-mm diameter, 50.8 mm long; V&P Scientific). The final DMSO concentration was 0.46%. One microliter of oleic acid at 400 uM (Calbiochem, #4954) was added to induce lipid droplet formation in the cells, and the plates were lidded with stainless steel rubber gasket lined lids containing pinholes. After 18-24 h incubation at 25 0C and 95% humidity, 4 uL of the BODIPY lipid dye 493/503 (1:2000, Molecular Probes) and the Cell Tracker Red CMTPX dye (Life Technologies, # 34552) were added to the wells to stain lipid droplets and enumerate cell number, respectively. Fluorescence was detected by excitation of the fluorophores with a 488-nm laser on an Acumen Explorer (TTP Lab Tech). The total intensity in channel 1 (500-530 nm) reflected lipid droplet accumulation. Cells were detected using channel 3 (575-640 nm) with 5-um width and 100-um depth filters. The ratio of the total intensity in PMT channel 1 over total intensity of channel 3 was also calculated. Percent activity was computed relative to an internal control (100% inhibited lipid droplet deposition due to the presence of 20 uM Triacsin C), which was added to 32 wells/plate.
Regarding `O=C(NC1CCCc2c1cnn2-c1ccc(F)cc1F)C1CCCCC1` (stereo not given), the Potency entry was “inactive”. Turning to `Cc1ccc(NC(=O)c2ccc(CN3CCN(C)CC3)cc2)cc1Nc1nc(-c2cccnc2)cs1`, the Potency result is “inactive”. Take `CCOc1ccc(CCNC(=O)CN(C)C)cc1OCC`: the Potency result is “inactive”. For `CCOc1cc2c(cc1OCC)CN(C(=O)c1cc3sccc3n1Cc1ccccc1)CC2`, the Potency is 1320 nM (active). For the compound `CCOC(=O)C1CCN(C(=O)C2(NC(=O)Nc3ccc(F)cc3F)CCCCC2)CC1`, the Potency entry was “inactive”. Take `CCOc1ccc(CCNC(=O)c2cc3sccc3n2CCN2CCN(C)CC2)cc1OCC`: the Potency was 332 nM (active). For `CCOC(=O)C1CCN(C(=O)C(C)(C)NC(=O)Nc2cccc(C(=O)OC)c2)CC1`, the Potency result was “inactive”. Regarding `CCOc1ccc(CCNC(=O)c2ccc3ccccc3n2)cc1OCC`, the Potency result was “inactive”. The value for `CC(NCc1ccc2c(c1)nc(NC(=O)c1ccc(-c3cn[nH]c3)s1)n2CC(C)(C)O)C(C)(C)C` (stereo not given) was “inactive”; that for `CCOc1ccc(CCNC(=O)c2csc(Br)n2)cc1OCC` was “inactive”.

As to `CC(C)(C)OC(=O)NCCOCCOCCOc1ccc(-n2ncc3c2CCCC3NC(=O)c2ccccn2)cc1` (stereo not given), the Potency was 9.3 nM (active).

In the case of `CN(C)CC(=O)NC1CCCc2c1cnn2-c1ccc(F)cc1F` (stereo not given), the Potency entry was “inactive”.

With `CCOc1ccc(CCNC(=O)c2cc3c(s2)CCC3)cc1OCC`, the Potency was 332 nM (active).

Consider `O=C(N[C@H]1CCCc2c1cnn2-c1ccc(F)cc1F)c1ccccn1`, for which the Potency result is “inactive”. On to `CCOc1cc(F)c(CCNC(=O)c2cc3sccc3n2Cc2ccccc2)cc1OCC`, for which the Potency is 3.3 nM (active). For the compound `O=C(NC1CCCc2c1cnn2-c1ccc(F)cc1F)c1ccccn1` (stereo not given), the Potency is 23.5 nM (active) and 4.7 nM (active).

Turning to `COc1nc(-c2ccc3c(c2)OCO3)n(-c2ccc(NC(=O)CSc3ccccc3)cc2)n1`, the Potency entry was “inactive”. For `CC(C)(C)OC(=O)NCCOCCOCCOc1cccc(-n2ncc3c2CCCC3NC(=O)c2ccccn2)c1` (stereo not given), the Potency was 18.7 nM (active). Consider `CCOC(=O)C1CCN(C(=O)C(C)(C)NC(=O)Nc2ccc3sccc3c2)CC1`, for which the Potency result is “inactive”.

With `CCn1c(C(=O)NCCc2ccc(OC)cc2)cc2sccc21`, the Potency result was “inactive”. For `CCOc1ccc(CCNC(=O)c2cc3ccccc3n2Cc2cc(C)cc(C)n2)cc1OCC`, the Potency was 16.6 nM (active). Regarding `CCOC(=O)C1CCN(C(=O)C(C)(C)NC(=O)Nc2ccc(CN3CCOCC3)cc2)CC1`, the Potency result was “inactive”.

Take `CCOc1ccc(CCNC(=O)c2cc3sccc3n2Cc2ccc(Cl)c(F)c2)cc1OCC`: the Potency is 5.9 nM (active). Next, `CCOc1ccc(CCNC(=O)c2ccccn2)cc1OCC`: “inactive”; `CC1(C)CCC(c2ccc(Cl)cc2)=C(CN2CCN(c3ccc(C(=O)NS(=O)(=O)c4ccc(N[C@H](CCN5CCOCC5)CSc5ccccc5)c(S(=O)(=O)C(F)(F)F)c4)cc3)CC2)C1`: 526 nM (active); `CCn1c(C(=O)NCc2ccc(OC)c(OC)c2)cc2sccc21`: “inactive”. As for `O=C(NC1CCCc2c1cnn2-c1ccc(F)cc1F)c1ccc(C2(C(F)(F)F)N=N2)cc1` (stereo not given), the Potency is 7430 nM (active).

Consider `CCOc1ccc(CCNC(=O)c2cc3sccc3[nH]2)cc1OCC`, for which the Potency result is “inactive”. `CCOc1ccc(CCNC(=O)c2ccc3[nH]ccc3c2)cc1OCC`: the Potency result is “inactive”.

With `CCn1c(C(=O)NCCc2ccc(OC)c(OC)c2)cc2sccc21`, the Potency result is “inactive”. With `CCOc1ccc(CCNC(=O)c2cccs2)cc1OCC`, the Potency entry was “inactive”. Turning to `CN(C)Cc1ccc(-c2nc3cccc4c3n2CCNC4=O)cc1`, the Potency entry is “inactive”.

`CCOc1ccc(CCNC(=O)c2cc3ccccc3n2Cc2ccc(Cl)c(F)c2)cc1OCC`: the Potency was 5.9 nM (active).

For `O=C(Nc1cccc2c1cnn2-c1ccc(F)cc1)c1ccccn1`, the Potency result was “inactive”. Consider `CCOC(=O)C1CCN(C(=O)C(C)(C)NC(=O)Nc2ccc(N)cc2)CC1`, for which the Potency result was “inactive”. Take `CCOC(=O)C1CCN(C(=O)C(C)(C)NC(=O)Nc2ccc(-c3ccccc3)cc2)CC1`: the Potency entry was “inactive”.

Regarding `CCOc1ccc(CCNC(=O)c2cc3ccccc3o2)cc1OCC`, the Potency result is “inactive”. The value for `CCOC(=O)C1CCN(C(=O)C(C)(C)NC(=O)Nc2cccc(-c3csc(C)n3)c2)CC1` was “inactive”; that for `CCOC(=O)C1CCN(C(=O)C(C)(C)NC(=O)Nc2ccc(OC)c(Cl)c2)CC1` was “inactive”. As to `CC(C)(C)OC(=O)N1CCCCC1C(=O)NC1CCCc2c1cnn2-c1ccc(F)cc1F` (stereo not given), the Potency result is “inactive”.
